For 27 sequences, binding signal results are on record in article PMC12820563, “FoxP3 forms a head-to-head dimer in vivo and stabilizes its multimerization on adjacent microsatellites”.

Over roughly 16,000 sequences, “rpm ratio (pull-down/input)” has its median near 0.94; the highest 2% begin near 1.7. For the sample, the highest values were picked, then their nearest neighbours and some sequences at random.

This test concerns the target T1, MBP-FoxP1dN (Mus musculus, UniProt P58462 326-579).
T1 sequence: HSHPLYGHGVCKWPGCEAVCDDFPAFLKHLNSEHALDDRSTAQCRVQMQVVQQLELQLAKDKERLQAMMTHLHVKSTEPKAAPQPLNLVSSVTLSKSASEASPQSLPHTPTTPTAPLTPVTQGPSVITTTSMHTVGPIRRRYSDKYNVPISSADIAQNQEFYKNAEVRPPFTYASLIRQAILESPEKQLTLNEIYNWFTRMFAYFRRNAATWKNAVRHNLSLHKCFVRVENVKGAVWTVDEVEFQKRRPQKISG
Description: PD-seq (MBP pull-down with sequencing); 20 mM Tris-HCl pH 7.5, 100 mM NaCl, 1.5 mM MgCl2, 0.4 uM protein, 0.1 uM dsDNA library, 30 min, room temperature, amylose pull-down; high values mean tight binding. The following applies: protein: recombinant; tags: His6-MBP; chain copies: 2; dsDNA, one strand shown. In short, it runs like this:
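Binding is reads-per-million enrichment of pull-down over input, with replicates pooled. It comes from 30 min room-temperature incubation in Tris pH 7.5 buffer with NaCl and MgCl2 of 0.4 µM His6-MBP-tagged, N-terminally truncated mouse FoxP3 or FoxP1 fragment from E. coli with 0.1 µM Klenow-filled degenerate double-stranded DNA library, followed by amylose resin capture, three washes and Illumina sequencing of the released DNA.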
As to “GATGATTGTTCTCCCAGCTGATGAATTCGACCGATCGAGTAAACAAATTTTCCTAATCTTTCTGTTCAAGCGCCATCTAC”, the binding signal was 0.823 RPM ratio (pull-down/input).
As for “GATGATTGTTCTCCCAGCTGATGAATTGGCCTTCTCGAGTAAACAAATTTTCCTAATCTTTCTGTTCAAGCGCCATCTAC”, the figure is 0.772 RPM ratio (pull-down/input).
As for “GATGATTGTTCTCCCAGCTGATGAATTTCACTGGTCGAGTAAACAAATTTTCCTAATCTTTCTGTTCAAGCGCCATCTAC”, the figure is 0.806 RPM ratio (pull-down/input).
As for “GATGATTGTTCTCCCAGCTGATGAATTTGTATCATCGAGTAAACAAATTTTCCTAATCTTTCTGTTCAAGCGCCATCTAC”, the figure is 1.51 RPM ratio (pull-down/input).
Regarding “GATGATTGTTCTCCCAGCTGATGAATTTCTGCATTCGAGTAAACAAATTTTCCTAATCTTTCTGTTCAAGCGCCATCTAC”, the binding signal is 1.35 RPM ratio (pull-down/input).
As for “GATGATTGTTCTCCCAGCTGATGAATTAAAACAATCGAGTAAACAAATTTTCCTAATCTTTCTGTTCAAGCGCCATCTAC”, the figure is 2 RPM ratio (pull-down/input); as for “GATGATTGTTCTCCCAGCTGATGAATTGTGAAAGTCGAGTAAACAAATTTTCCTAATCTTTCTGTTCAAGCGCCATCTAC”, 1.01 RPM ratio (pull-down/input).
As for “GATGATTGTTCTCCCAGCTGATGAATTAAGCCTATCGAGTAAACAAATTTTCCTAATCTTTCTGTTCAAGCGCCATCTAC”, the figure is 0.873 RPM ratio (pull-down/input).
Under “GATGATTGTTCTCCCAGCTGATGAATTCTGTTTTTCGAGTAAACAAATTTTCCTAATCTTTCTGTTCAAGCGCCATCTAC” stands 1.99 RPM ratio (pull-down/input).
For “GATGATTGTTCTCCCAGCTGATGAATTGGGTCCTTCGAGTAAACAAATTTTCCTAATCTTTCTGTTCAAGCGCCATCTAC”, the binding signal is 0.85 RPM ratio (pull-down/input).
Under “GATGATTGTTCTCCCAGCTGATGAATTATCAAAATCGAGTAAACAAATTTTCCTAATCTTTCTGTTCAAGCGCCATCTAC” stands 1.22 RPM ratio (pull-down/input).
As for “GATGATTGTTCTCCCAGCTGATGAATTATGTTCGTCGAGTAAACAAATTTTCCTAATCTTTCTGTTCAAGCGCCATCTAC”, the figure is 1.06 RPM ratio (pull-down/input); as for “GATGATTGTTCTCCCAGCTGATGAATTCTTTGTATCGAGTAAACAAATTTTCCTAATCTTTCTGTTCAAGCGCCATCTAC”, 1.21 RPM ratio (pull-down/input); as for “GATGATTGTTCTCCCAGCTGATGAATTCTTTTGATCGAGTAAACAAATTTTCCTAATCTTTCTGTTCAAGCGCCATCTAC”, 0.969 RPM ratio (pull-down/input).
For “GATGATTGTTCTCCCAGCTGATGAATTTTTGGTATCGAGTAAACAAATTTTCCTAATCTTTCTGTTCAAGCGCCATCTAC”, the binding signal was 1.09 RPM ratio (pull-down/input).
Under “GATGATTGTTCTCCCAGCTGATGAATTTCTACATTCGAGTAAACAAATTTTCCTAATCTTTCTGTTCAAGCGCCATCTAC” stands 0.939 RPM ratio (pull-down/input).
As for “GATGATTGTTCTCCCAGCTGATGAATTTTTGAGATCGAGTAAACAAATTTTCCTAATCTTTCTGTTCAAGCGCCATCTAC”, the figure is 0.928 RPM ratio (pull-down/input).
As for “GATGATTGTTCTCCCAGCTGATGAATTTATTTATTCGAGTAAACAAATTTTCCTAATCTTTCTGTTCAAGCGCCATCTAC”, the figure is 2.17 RPM ratio (pull-down/input); as for “GATGATTGTTCTCCCAGCTGATGAATTGACCTCCTCGAGTAAACAAATTTTCCTAATCTTTCTGTTCAAGCGCCATCTAC”, 0.877 RPM ratio (pull-down/input); as for “GATGATTGTTCTCCCAGCTGATGAATTCTGGCTGTCGAGTAAACAAATTTTCCTAATCTTTCTGTTCAAGCGCCATCTAC”, 0.808 RPM ratio (pull-down/input).
On to “GATGATTGTTCTCCCAGCTGATGAATTAAATCACTCGAGTAAACAAATTTTCCTAATCTTTCTGTTCAAGCGCCATCTAC”, for which the binding signal is 1.09 RPM ratio (pull-down/input).
Turning to “GATGATTGTTCTCCCAGCTGATGAATTGTGTTTTTCGAGTAAACAAATTTTCCTAATCTTTCTGTTCAAGCGCCATCTAC”, the binding signal is 2.33 RPM ratio (pull-down/input).
Under “GATGATTGTTCTCCCAGCTGATGAATTTTACGTTTCGAGTAAACAAATTTTCCTAATCTTTCTGTTCAAGCGCCATCTAC” stands 0.852 RPM ratio (pull-down/input).
Under “GATGATTGTTCTCCCAGCTGATGAATTTGCTATTTCGAGTAAACAAATTTTCCTAATCTTTCTGTTCAAGCGCCATCTAC” stands 1.17 RPM ratio (pull-down/input).
On to “GATGATTGTTCTCCCAGCTGATGAATTTTCTTTATCGAGTAAACAAATTTTCCTAATCTTTCTGTTCAAGCGCCATCTAC”, for which the binding signal was 1.2 RPM ratio (pull-down/input).
For the sequence “GATGATTGTTCTCCCAGCTGATGAATTGTTGCTTTCGAGTAAACAAATTTTCCTAATCTTTCTGTTCAAGCGCCATCTAC”, the binding signal is 2.12 RPM ratio (pull-down/input).
Under “GATGATTGTTCTCCCAGCTGATGAATTAAGCTTATCGAGTAAACAAATTTTCCTAATCTTTCTGTTCAAGCGCCATCTAC” stands 1.03 RPM ratio (pull-down/input).
